In PubChem BioAssay AID1159580 (chemical genetic matrix, 2015):
Out of some 5,500 compounds screened, about 2,000 (36%) were called active. Another 18% or so got no clear call; they are omitted. Rule as the data show it: active = normalized growth mostly below about 0.91 (no sharp cut-off); inconclusive = no clear call, values can overlap the other calls; inactive = mostly above about 0.92. Some of the results follow.

Experiment: chemical genetic growth profiling, strain panel (AID 1159580);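 also: tested at 20 µM; growth read once vehicle control cultures reached saturation at 30 °C; 1 = growth at the plate median or of vehicle wells; lower values mean less growth of the strain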
Conditions: S. cerevisiae deletion strains, growth OD

Measured: normalized growth

CNC(=O)[C@H]1O[C@@H](n2cnc3c(NCc4ccc(I)cc4)nc(Cl)nc32)[C@H](O)[C@@H]1O
inactive: locus YAL013W, strain DEP1, hits give low values 0.986 | locus YAL040C, strain CLN3, hits give low values 0.939 | locus YCL061C, strain MRC1 (second series), hits give low values 0.996 | locus YDR150W, strain NUM1, hits give low values 1 | locus YDR363W, strain ESC2, hits give low values 0.944 | locus YER002W, strain NOP16, hits give low values 0.97 | locus YGR078C, strain PAC10, hits give low values 0.99 | locus YJR075W, strain HOC1, hits give low values 0.999 | locus YMR263W, strain SAP30, hits give low values 0.995 | locus YMR307W, strain GAS1, hits give low values 1 | locus YNL128W, strain TEP1, hits give low values 0.981 | locus YNL175C, strain NOP13, hits give low values 0.962 | locus YNL197C, strain WHI3, hits give low values 0.98 | locus YNL224C, strain SQS1, hits give low values 0.997 | locus YNL322C, strain KRE1, hits give low values 0.972 | locus YOR083W, strain WHI5 (second series), hits give low values 0.918 | locus YPL055C, strain LGE1, hits give low values 0.937
